# Where “and” joins values, the source holds several entries; their conditions need not be identical. Equal entries are not always repeated. Calls of active or inactive are those of the source.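 How the source made its calls, unless noted: active means compounds whose cell count with miR-34 switched on is under 0.7 times the count with it off; inactive means the rest.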
# Assays:
# [1] = viability loss with induced miR-34 in A549 – imaging, A549 dox-inducible miR-34, nuclei and caspase counts, primary screen (AID 1347080); conditions: A549 miR-34 inducible, Hoechst nuclei count, 48 h
# [2] = chitosan synthesis blockers in C. neoformans – flow cytometry, Cibacron Brilliant Red staining (AID 1347148; call rule not given here;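 further: compound exposure lasted three days at 37 degrees C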); conditions: Cryptococcus neoformans chitosan, stronger effect = lower value; at 10 µM unless noted
# [3] = compounds altering viability of human ES cells (AID 493140; call rule not given here;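 further: cells exposed to compounds for four days before counting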); conditions: human embryonic stem cell survival screen; stronger effect = higher value
# [4] = P. berghei load reduction in hepatocytes – cell-based, HepG2, luciferase luminescence, HepG2 viability, primary screen (AID 624349; in the data active means parasite load remaining mostly below about 12%, no sharp cut-off; inactive means mostly above about 10%;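 further: 100% = mean of DMSO negative control wells on the same plate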); conditions: P. berghei liver stage in HepG2, luciferase luminescence, concentration not given here; parasite load remaining: stronger effect = lower value; viability: measured here: HepG2 viability without parasites
# [5] = MELAS cybrid and Rieske KO viability enhancers – cell-based, MELAS cybrids, Rieske KO mouse fibroblasts, CellTiter-Glo, primary screen (AID 1508586;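 active means mean z-score across replicates of 1.96 or higher in either the MELAS or the Rieske mutant cell line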;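 further: z relative to plate mean and SD of compound and empty wells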); conditions: low glucose
# [6] = compounds altering circadian rhythm period length – cell-based, LOPAC library, luminescence reporter (AID 2774; call rule not given here;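 further: values are relative to mean of DMSO wells on each plate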); conditions: circadian reporter cells, at 7 µM, actives lie on both sides
# [7] = test system: Hepatitis C virus NS3 helicase; assay: blockers of NS3h binding to ssDNA – biochemical, fluorescence polarization, LOPAC1280 library, primary screen (AID 687035; in the data active means inhibition above about 37%); conditions: Purified HCV NS3 helicase, Cy5-dT15 ssDNA binding fluorescence polarization; stronger effect = higher value; concentration not given here
# [8] = compounds altering Cy5-DNA-NS3h complex signal – biochemical, LOPAC1280, artefact control for HCV NS3 helicase inhibitor project (AID 687037; call rule not given here); conditions: Cy5-DNA-NS3h complex fluorescence interference counterscreen
# [9] = blockers of cellular phospholipid synthesis – cell-based, LOPAC library, screen 4, primary screen (AID 1347384; call rule not given here); conditions: animal cells, phospholipid biosynthesis inhibition screen; at 10 µM
# [10] = galactose survival enhancers in mitochondrial complex I cybrids – cell-based, galactose medium, ATP luminescence, primary screen (AID 1645843;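 active means z-score of at least 1.8 in each of two replicates, scored against plate mean and spread of sample wells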;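 further: positive z means more ATP and so rescue of galactose-driven cybrid death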); conditions: complex I mutant cybrid cells, 72 h, stronger effect = higher value
# [11] = stronger effect = lower value, cell number ratio, induced over uninduced
# [12] = measured here: relative caspase fold change +Dox/-Dox
# [13] = measured here: total cells with miR-34 induction, stronger effect = lower value
# [14] = measured here: total cells without miR-34 induction
# [15] = MELAS cybrid survival, CellTiter-Glo 48 h, stronger effect = higher value
# [16] = Rieske KO mouse fibroblast survival, CellTiter-Glo 72 h
compound,measurement,setting,value
CCCCC[C@@](C)(O)/C=C/[C@H]1C(=O)C[C@H](O)[C@@H]1C/C=C\CCCC(=O)O,fold change,[1]; [11],0.936 (inactive)
same,fold change,[1]; [12],1.24
same,cell count,[1]; [13],5370
same,cell count,[1]; [14],5740
O=C1C(Nc2ccccc2)=CC(=O)c2ncccc21,fold change,[1]; [11],0.735 (inactive) and 0.883 (inactive)
same,fold change,[1]; [12],1.99 and 0.965
same,cell count,[1]; [13],1070 and 904
same,cell count,[1]; [14],1450 and 1020
same,fold fluorescence,[2],7.9 [at 199.8 µM] (inactive)
CC[N+](C)(CC)CCC[n+]1c(-c2ccccc2)c2cc(N)ccc2c2ccc(N)cc21,survival,[3],5.17 (inactive)
same,parasite load remaining,[4],62.2% (inactive)
same,viability,[4],92.5%
same,fold change,[1]; [11],0.82 (inactive) and 0.917 (inactive)
same,fold change,[1]; [12],1.46 and 1.13
same,cell count,[1]; [13],7160 and 5250
same,cell count,[1]; [14],8730 and 5720
same,fold fluorescence,[2],8.39 [at 120.6 µM] (inactive)
same,z-score,[5]; [15],-0.661 (inactive)
same,z-score,[5]; [16],1.71
CCCCC[C@H](O)/C=C/[C@H]1[C@H](O)CC(=O)[C@@H]1C/C=C/CCCC(=O)O,fold change,[1]; [11],0.972 (inactive)
same,fold change,[1]; [12],1.22
same,cell count,[1]; [13],5510
same,cell count,[1]; [14],5670
CCCCC[C@H](O)/C=C/[C@H]1[C@@H](O)CC(=O)[C@@H]1CCCCCCC(=O)O,fold change,[1]; [11],0.965 (inactive)
same,fold change,[1]; [12],1.07
same,cell count,[1]; [13],5320
same,cell count,[1]; [14],5510
CCN(CC)CCCCCCCCOC(=O)c1cc(OC)c(OC)c(OC)c1,period change,[6],-0.085 h (inactive)
same,inhibition,[7],-4% (inactive)
same,fluorescence ratio (interference),[8],0.9 (inactive)
same,fold change,[1]; [11],1.02 (inactive) and 0.949 (inactive)
same,fold change,[1]; [12],0.695 and 1.09
same,cell count,[1]; [13],8240 and 4880
same,cell count,[1]; [14],8090 and 5140
same,fold fluorescence,[2],8.07 [at 126.4 µM] (inactive)
same,outcome,[9],inactive
same,z-score,[10],-0.285 (inactive)
COc1cc2ncc(-c3ccccc3)nc2cc1OC,survival,[3],66.2 (inactive)
same,parasite load remaining,[4],37% (inactive)
same,viability,[4],96.9%
same,fold change,[1]; [11],0.803 (inactive) and 0.84 (inactive)
same,fold change,[1]; [12],1.43 and 0.498
same,cell count,[1]; [13],3060 and 6730
same,cell count,[1]; [14],3820 and 8010
same,fold fluorescence,[2],6 [at 187.8 µM] (inactive)
same,z-score,[5]; [15],0.0666 (inactive)
same,z-score,[5]; [16],1.44
C[C@@]1(C2CCCC2)Cc2cc(OCC(=O)O)c(Cl)c(Cl)c2C1=O,period change,[6],0.04 h (inactive)
same,inhibition,[7],-6% (inactive)
same,fluorescence ratio (interference),[8],1 (inactive)
same,fold change,[1]; [11],1.13 (inactive) and 0.909 (inactive)
same,fold change,[1]; [12],0.91 and 1.29
same,cell count,[1]; [13],11200 and 5500
same,cell count,[1]; [14],9900 and 6050
same,fold fluorescence,[2],4.41 [at 140 µM] (inactive)
same,outcome,[9],inactive
same,z-score,[10],0.845 (inactive)
CCCCC[C@H](O)/C=C/[C@@H]1[C@@H](C/C=C\CCCC(=O)OC)[C@@H](O)C[C@H]1O,fold change,[1]; [11],0.963 (inactive)
same,fold change,[1]; [12],1.19
same,cell count,[1]; [13],5860
same,cell count,[1]; [14],6080
